Assay results: PubChem BioAssay (NCI)
Compounds without any hit were thinned out: in the full panel of roughly 79,000, 15% have a hit. Cut-off read from the data, not from the text of the source: active = growth inhibition above about 70%; inactive = the rest.

Assays:
[1] = NCI Yeast Anticancer Drug Screen. Data for the rad50 strain (AID 155);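 note: 0% = growth of vehicle-only cultures of the same strain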; conditions: S. cerevisiae rad50 strain growth inhibition; at 50.0 µM; active compounds read high
Outline: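 Readout: growth inhibition relative to vehicle-treated cultures. Compound exposure was carried out in a genetically defined yeast strain deficient in DNA damage repair.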

[2] = NCI Yeast Anticancer Drug Screen. Data for the mec2-1 strain (AID 157); conditions: S. cerevisiae mec2-1 strain, at 50.0 µM, active compounds read high
Outline: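 Using mec2-1 yeast: add compound, measure growth, express inhibition versus vehicle-treated cultures.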

[3] = NCI Yeast Anticancer Drug Screen. Data for the sgs1 mgt1 strain (AID 161);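 note: 0% = growth of cultures given vehicle only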; conditions: S. cerevisiae sgs1 mgt1 strain, at 50.0 µM, active compounds read high
Outline: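 Percent growth inhibition was derived by comparing compound-exposed mutant yeast with vehicle-exposed cultures. The strain carries alterations in DNA damage repair.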

[4] = NCI Yeast Anticancer Drug Screen. Data for the cln2 rad14 strain (AID 165);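 note: 0% = growth equal to vehicle treated cultures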; conditions: S. cerevisiae cln2 rad14 strain, at 50.0 µM, active compounds read high
Outline: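 Yeast strain cln2 rad14, bearing defects in cell cycle control and DNA repair, serves as the test system; values reflect growth inhibition compared with vehicle.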

[5] = NCI Yeast Anticancer Drug Screen. Data for the bub3 strain (AID 167); conditions: S. cerevisiae bub3 mutant strain, at 50.0 µM, active compounds read high
Outline: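 Readout: yeast growth inhibition, expressed relative to vehicle-only wells. The test organism is a mutant strain from a panel with lesions in DNA repair or checkpoint genes.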

[6] = NCI Yeast Anticancer Drug Screen. Data for the mlh1 rad18 strain (AID 175); conditions: S. cerevisiae mlh1 rad18 strain growth inhibition; at 50.0 µM; active compounds read high
Outline: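 Steps: expose repair-defective yeast to compound; measure growth; express inhibition against vehicle-treated controls.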

Measured: growth inhibition

C=C(CCC(C(=O)O)C1CCC2(C)C3=C(CCC12C)C1(C)CCC(O)C(C)(C)C1CC3)C(C)C (configuration not stated)
inactive: [1] -4% | [2] -29.5% | [3] -0.75% | [4] 2.15% | [5] -23.6% | [6] -8.25%

CC(C)(C)c1cc(C2COC(=O)COCCOCC(=O)OCCOCCO2)cc(C(C)(C)C)c1O (configuration not stated)
inactive: [1] 12.5% | [2] -13.8% | [3] -10.4% | [4] 4.4% | [5] -23.3% | [6] -60.5%

COc1ccc(/C=C2/NC(=S)N=C2Cl)cc1
inactive: [1] -6.9% | [2] -21.8% | [3] 4.3% | [4] -0.45% | [5] 18.1% | [6] -29%

COc1ccc(OC)c(N(CN2C(=O)CCC2C(=O)O)C(C)=O)c1 (configuration not stated)
inactive: [1] 10.2% | [2] 10.2% | [3] -13.3% | [4] 1.05% | [5] -17.7% | [6] -23.3%

C=C1C(=O)OC2CC(C)C3(O)CCC(=O)C3(C)CC12 (configuration not stated)
inactive: [1] -14.8% | [2] -24.9% | [3] -5.2% | [4] 4.45% | [5] -18.4% | [6] -33.5%

O=C(O)c1n[nH]nc1Cl
inactive: [1] -5.9% | [2] 0.7% | [3] 5.35% | [4] -4.2% | [5] -6.15% | [6] 19.2%

CC1OC(Oc2c(-c3cc(O)c(O)c(O)c3)oc3cc(O)cc(O)c3c2=O)C(O)C(O)C1O (configuration not stated)
inactive: [1] -14.2% | [2] -16.8% | [3] -8% | [4] 9.75% | [5] -21.2% | [6] -13.6%

NC(=O)CC1OC(=O)Cc2cc3c(c(O)c21)C(=O)c1c(O)cccc1C3=O (configuration not stated)
inactive: [1] 1.05% | [2] 3.55% | [3] 22.4% | [4] 27.7% | [5] 16.5% | [6] -28.6%

COc1ccccc1-c1n[nH]c(-c2ccccc2O)n1
inactive: [1] 31.7% | [2] -24.1% | [3] 27.8% | [4] -10.7% | [5] 22.9% | [6] -54.1%

CCC(=O)C(CC)c1cccc(OC)c1 (configuration not stated)
inactive: [1] 16.6% | [2] -3.8% | [3] 12.2% | [4] 25.3% | [5] 9.55% | [6] 21.4%

Cc1cc(S(=O)(=O)O)c(NC(=O)c2oc3cc(O)ccc3c(=O)c2C)cc1Cl
inactive: [1] -9.4% | [2] -22.9% | [3] 3.9% | [4] 9.5% | [5] -8.35% | [6] 3.95%

CN(C)c1ccc(/C=N/n2c(-c3ccccc3)nc3ccccc3c2=O)cc1
inactive: [1] 14.3% | [2] 14.2% | [3] 43.8% | [4] 13.4% | [5] 50.8% | [6] -41%
